“And” between values parts separate entries of the source, which are not always exact repeats. Equal values may be shown once. About 2,600 (1.2%) of roughly 220,000 compounds were called active. The sample holds actives, similar compounds and a random draw of the others, so the mix is not that of the screen. Unmarked numbers belong to inactive results.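 How the source made its calls: active means activation above the mean of all tested compounds plus 3 SD, set per screening run (cut at about 8.8% in these data); inactive means the rest.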
Each compound was assayed against Wee1-like protein kinase (Homo sapiens) (UniProt P30291) (assay: compounds stabilizing Wee1-luciferase fusion – cell-based, HeLa, Wee1K328M-luciferase, luminescence, primary screen (AID 1321;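 further: cells exposed to compound for 20 h before luminescence read; 0% = DMSO alone and 100% = MG132 at 30 µM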)). Settings: HeLa Luc-Wee1K328M stability, at 5 µM, hits give high values, 100% = proteasome inhibitor MG132 effect.

Structure (SMILES)	reporter increase
CN(C)N=Nc1ccc2nc[nH]c2c1	2.5%
O=C(NCc1ccccc1)c1ccc(CNc2c(N3CCCC3)c(=O)c2=O)cc1	-2.66%
O=C(c1c(Cl)cccc1Cl)N1CCN(c2cccc3[nH]ccc23)CC1	0.73%
CCOC(=O)c1c(C)oc2ccc(OCC(=O)N(CC)CC)cc12	-2.85%
Cc1ccc(Nc2nc(N)nc(CN3CCN(Cc4ccccc4)CC3)n2)cc1Cl	4.72%
CCOC(=O)[C@H]1CCC[C@@H](NS(=O)(=O)c2ccc(NC(C)=O)cc2)C1	0.32%
CN1CCN(C(c2cc3cc4c(cc3[nH]c2=O)OCCO4)c2nnnn2C2CCCC2)CC1 (stereo unspecified)	11.8% (active)
CCn1c(=O)c([N+](=O)[O-])c(NCc2ccc3c(c2)OCO3)c2ccccc21	-2.11%
CC(C)N(Cc1nc(-c2ccc3c(c2)OCO3)no1)CC1CCC(=O)N1 (stereo unspecified)	2.1%
CN(C)C(=O)c1nc2ccc(Cl)cn2c1CNCc1cccc(OC(F)(F)F)c1	0.21%
CCCCOc1ccc(CON(C(C)=O)C(C)=O)cc1Cl	-0.35%
c1c2c(cc3sc(N4CCCCC4)nc13)OCCO2	-3.23%
CCN(CC)CCNC(=O)c1ccc(NC(=O)c2c(F)cccc2Cl)cc1	1.18%
Cc1nc2cc(NC(=O)Nc3cccc(F)c3)ccc2n1C	-1.84%
CN(C(=O)COC(=O)c1cc(-c2ccco2)nc2ccccc12)C1CCS(=O)(=O)C1 (stereo unspecified)	-1.15%
CSc1nc(-c2ccco2)nn1C(=O)c1ccccc1Cl	-1.69%
O=C(Nc1ccccc1N1CCOCC1)c1csc2c1CCCC2	-0.73%
COc1ccccc1-n1cn[nH]c1=S	-1.47%
N#Cc1ccccc1Sc1ccccc1C(=O)OCC(=O)NC1CCCCC1	2.45%
CCc1ccc2oc(-c3ccc(N)cc3)nc2c1	18.6% (active)
O=C(O)Cc1csc(-c2cccc(Oc3ccccc3)c2)n1	3.33% and -2.75%
CC(=O)c1cccc(CN2CCC(CO)(Cc3ccccc3)CC2)c1	-2.2%
C/C=C/c1ccc(OCCCCN2CCC(C)CC2)c(OC)c1	28.9% (active)
OCCC1CN(Cc2cnc(-c3ccccc3)s2)CCN1CCc1ccccc1 (stereo unspecified)	9.46% (active)

Structure (SMILES)	reporter increase
[O-][N+]12CCCCC1CCCC2CO (stereo unspecified)	-2.55%
CCOC(=O)c1c(NC(=O)c2cccs2)sc(C)c1C	-0.63%
Fc1ccc(COc2ccc(-c3nnco3)cc2)cc1	16.2% (active)
O=C(O)C(c1ccccc1)C1(O)CCCCC1 (stereo unspecified)	7.89%
Cc1cccc(OCC(=O)Nc2ccccc2F)c1	12.9% (active)
CCOC(=O)N1CCN(c2c(NCCN3CCN(c4ccccc4F)CC3)c(=O)c2=O)CC1	-1.76%
CCOC(=O)CN(C(=O)COc1nc(C)cc(C)c1C#N)c1ccc(Cl)cc1	-2.18%
OCCN1CCN(C(=S)c2ccc(-c3ccccc3)cc2)CC1	-3.59%
CCC(C)(C)NC(=O)C(c1ccccn1)N(C(=O)c1csnn1)c1ccccc1 (stereo unspecified)	1.04%
COC(=O)/C=C(\Oc1ccccc1)C1(O)CCCCC1	-1.22%
Cc1cc(C)c2c(-n3cccc3)c(NC(=O)OCc3ccccc3)sc2n1	-2.38%
CC(=O)Nc1ccc(OCC(=O)NCc2ccc(C)cc2)cc1	-0.21%
O=C1/C(=C/c2cccs2)SC(=S)N1C1CCS(=O)(=O)C1 (stereo unspecified)	2.22%
O=C(NCc1cccs1)c1ccc(Br)o1	-0.94%
O=C(COc1ccccc1Cl)Nc1ccc(C(=O)c2ccc(C(=O)O)cc2)cc1	-1.08%
Cc1cccc2c(=O)n3c(nc12)CCCCC3	-0.11%
CN(C)S(=O)(=O)N1CCN(c2ccc([N+](=O)[O-])cc2)CC1	6.3%
COc1ccc(CS(=O)/C(Cl)=C(/Cl)C(=O)Nc2ccc(OC)nc2)cc1 (stereo unspecified)	17.4% (active)
Cc1cccc(C(=O)c2cccc(C)c2)c1	-0.47%
Nc1nc(NC(=O)/C=C/c2ccc(F)cc2)nn1-c1ccccc1	-3.61%
C/C(O)=C\c1nc(=O)c2c(C)cc(C)nc2n1-c1ccccc1	-1.67%
Cc1ccc(N2C(=O)CC(N3CCSCC3)C2=O)c(C)c1 (stereo unspecified)	-2.9%
CC(C)CN(CC(C)C)CC(O)CN(c1ccccc1)S(=O)(=O)c1ccccc1[N+](=O)[O-] (stereo unspecified)	-0.95%
CN1CCN(C(=O)CCc2nc(-c3ccc(Cl)cc3)no2)CC1	2.75%

Structure (SMILES)	reporter increase
COc1cc(/C=N\Nc2nc(-c3cccs3)c(NC(C)=O)s2)ccc1O	-1.53%
CSc1nnc(-c2ccc(C(F)(F)F)cn2)o1	-1.5%
Cc1ccc(-c2noc(CN3CCN(Cc4ccccc4)CC3)n2)cc1	0.1%
O=C(NCCCNCc1ccccc1)c1ccc(/C=N/O)nc1	11.4% (active)
COc1ccc(CC(=O)n2nc(-c3cccnc3)nc2N)cc1	9.39% (active)
Cn1c(=O)c2c(nc(NCc3ccccc3)n2CC(N)=O)n(C)c1=O	-2.48%
CCC(=O)Nc1cccc(NC(=O)c2cccnc2)c1	14.3% (active)
O=C(c1[nH]ncc1-c1ccc(Cl)cc1)C1CO1 (stereo unspecified)	-0.11%
Cc1ccc(NC(=O)OCc2cncs2)cc1	2.2%
Brc1ccc2nc(N3CCCC3)sc2c1	18.3% (active)
COc1ccc(C(=O)N/N=C2\CCS(=O)(=O)c3ccc(F)cc32)cc1OC	0.62%
CCCCNC(=S)N/N=C1\CCCCc2ccccc21	9.73% (active)
CCN1CCN(CC(=O)Nc2sc3c(c2C#N)CCC3)CC1	-0.82%
CC(C)(C)c1ccc(C(=O)NCc2nnc(SCC(=O)N3CCCc4ccccc43)n2-c2ccccc2)cc1	9.34% (active)
COc1ccc(CCNC(=O)C(=O)Nc2ccc3nc4n(c(=O)c3c2)CCCCC4)cc1OC	1.04%
Oc1ccc2ccccc2c1C=Nc1ccccc1	-2.84%
Cc1ccc(OCC(=O)N/N=C/c2ccncc2)cc1	-0.52%
CC(C)c1ccc(C(=O)NCCCc2ccccc2)cc1	-2.16%
Cc1ccccc1NC(=S)NNC(=O)c1cccc(Br)c1	-1.44%
O=C(O)c1ccc(/C=N/Nc2nc(N3CCCCC3)nc(N3CCCCC3)n2)cc1	-2.82%
COC(=O)CC1=NN(c2ccccc2)C(=O)C1	-1.29%
COc1ccccc1OCc1nc2ccccc2s1	10.1% (active)
O=C(O)C(NS(=O)(=O)c1cccc2nsnc12)c1ccccc1 (stereo unspecified)	-0.72%
Cc1nnsc1C(=O)NCc1c(F)cccc1Cl	-2.45%

Structure (SMILES)	reporter increase
CCOc1ccc(CN(Cc2ccco2)S(=O)(=O)c2ccc(-n3cnnn3)c(OC)c2)cc1	1.7%
O=C(Cc1cc(=O)[nH][nH]1)N/N=C/c1ccccc1[N+](=O)[O-]	-4.24%
COC(=O)c1sc(SC)c(S(=O)(=O)C(C)C)c1N/N=C(\C#N)S(=O)(=O)c1ccccn1	2.36%
O=c1c2ccccc2nc(CSc2nnnn2-c2ccccc2)n1-c1ccccc1	5.88%
CCOc1ccc(-n2cnc3c(=O)[nH]c(N)nc32)cc1	-1.45%
Cc1cc(C)cc(NC(=O)C2CCN(c3nc(C)cc(C)n3)CC2)c1	-2.65%
COc1cc(OC)cc(C(=O)NC(=S)N2CCN(c3ccc(C(F)(F)F)cc3[N+](=O)[O-])CC2)c1	12.2% (active)
COc1c(N2CCN(C(=S)Nc3ccccc3F)C(C)C2)c(F)cc2c(=O)c(C(=O)O)cn(C3CC3)c12 (stereo unspecified)	-0.39%
CCN(CC)c1ccc(NC(=O)c2ccc(Cl)nc2)cc1	10.4% (active)
CCCOC(=O)c1cc2ccccc2oc1=O	-1.59%
O=C(NCc1ccccn1)Nc1ccc(F)cc1	3.54%
COc1ccc(-c2nnco2)cc1OC	-2.71%
CC1(C)CN(c2ccc(-c3ccnc4ncnn34)cc2)C1=O	9.83% (active)
NNC(=O)C1CCCn2c1nc1sc3c(c1c2=O)CCCC3 (stereo unspecified)	-0.79%
Cc1[nH][nH]c(=O)c1N=Nc1ccccc1	3.8%
O=C(CNCc1ccco1)Nc1cc(S(=O)(=O)N2CCOCC2)ccc1N1CCCC1	-2.01%
CCN(CC)CCn1c(N)c(S(=O)(=O)c2ccccc2)c2nc3ccccc3nc21	12.4% (active)
Cc1nnc(SCC(=O)N2CCc3ccccc32)n1-c1ccccc1	4.42%
CC(=O)N1CC[n+]2c(-c3ccc([N+](=O)[O-])cc3)csc21	-3.06%
O=C(CSc1nnc(-c2cccs2)n1Cc1ccccc1)N1CCc2ccccc2C1	9.02% (active)
CCOc1ccc(N2C(=O)CC(N(O)c3ccccc3)C2=O)cc1 (stereo unspecified)	7.01%
S=C(NNC(=S)NC1CC2C=CC1C2)NC1CC2C=CC1C2 (stereo unspecified)	-1.36%
CCCS(=O)(=O)N1CCCC(C(=O)N2CCN(c3ccccc3)CC2)C1 (stereo unspecified)	-1.94%
Cc1ccc(C(=O)NCC(=O)OCC(=O)Nc2cccc(S(=O)(=O)N3CCCC3)c2)cc1C	0.09%

Reference: PubChem BioAssay AID1321 (The Scripps Research Institute Molecular Screening Center, 2008)
